Assay results reported in PubChem BioAssay (NCATS).
Several values for one entry are separate records, joined by “and”; a condition that tells them apart may be missing. Identical values can stand only once. Results filed as inconclusive are left out. A number with no mark means an inactive call. Activity calls are given as the source filed them. Calls come from the whole dose curve; as a rule, active = well fitted curve in the direction sought with a large enough effect; inconclusive = small, poorly fitted or top-dose-only effect, or another doubt; inactive = no such curve, though single readings can be large; an effect the other way counts as inactive or inconclusive.

test: qHTS of pediatric cancer cell lines to identify multiple opportunities for drug repurposing: Primary screen for SK-N-MC cells (AID 1347093); conditions: SK-N-MC viability, CellTiter-Glo luminescence, 48 h; series mostly up to 46 µM; activity change, negative = cytotoxic: at the top concentration;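 for activity change, negative = cytotoxic: plate controls were DMSO neutral control for no effect and bortezomib for full effect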
How it was run: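 Metabolically active cells were quantified by ATP-dependent luminescence (CellTiter-Glo, 15 min at room temperature) following 48 h treatment. Cells had been plated at 500-1,000 per well and settled for 5 h beforehand.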
Potency is the fitted concentration of half-maximal effect.

Row | SMILES | Potency | activity change, negative = cytotoxic
1 | CS(=O)(=O)Nc1ccc([N+](=O)[O-])cc1Oc1ccccc1 | 23.5 µM (active) | 
2 | CS(=O)(=O)CCNCc1ccc(-c2ccc3ncnc(Nc4ccc(OCc5cccc(F)c5)c(Cl)c4)c3c2)o1 | 93.5 nM (active) and 11.9 µM (active) | 
3 | Cn1c(=O)c2c(ncn2C)n(C)c1=O | inactive | 
4 | CC(C)NCC(O)c1ccc(O)c(O)c1 (stereo not given) | 0.935 µM (active) | 
5 | CC(=O)OCC(CCn1cnc2cnc(N)nc21)COC(C)=O | inactive | 
6 | CN(Cc1cnc2nc(N)nc(N)c2n1)c1ccc(C(=O)N[C@@H](CCC(=O)O)C(=O)O)cc1 | 0.003 µM (active) | 
7 | CN1CCN(CCCN2c3ccccc3Sc3ccc(Cl)cc32)CC1 | 0.0418 µM (active) | 
8 | CC[C@@]1(O)C(=O)OCc2c1cc1n(c2=O)Cc2cc3c(CN(C)C)c(O)ccc3nc2-1 | 6.7 nM (active) and 23.5 nM (active) | 
9 | COc1ccc(CCN(C)CCCC(C#N)(c2ccc(OC)c(OC)c2)C(C)C)cc1OC (stereo not given) |  | 2.14%
10 | CC1(CN2CCC(n3c(=O)[nH]c4ccccc43)CC2)OCc2ccccc2-n2cccc21 (stereo not given) | 33.2 µM (active) | 
11 | Cc1cnc(C(=O)NCCc2ccc(S(=O)(=O)NC(=O)NC3CCCCC3)cc2)cn1 |  | -1.38%
12 | CC1COc2c(N3CCN(C)CC3)c(F)cc3c(=O)c(C(=O)O)cn1c23 (stereo not given) |  | 66.2%
13 | CCOC(=O)Nc1ccc(NCc2ccc(F)cc2)nc1N |  | -25.2%
14 | COc1cc2nc(N3CCN(C(=O)C4COc5ccccc5O4)CC3)nc(N)c2cc1OC (stereo not given) | 29.6 µM (active) | 
15 | O=C1Cc2cc(CCN3CCN(c4nsc5ccccc45)CC3)c(Cl)cc2N1 |  | -36.7%
16 | CN1CCC(=C2c3ccccc3CC(=O)c3sccc32)CC1 | 6.62 µM (active) | 
17 | CC(C)(C)C(=O)Oc1ccc(S(=O)(=O)Nc2ccccc2C(=O)NCC(=O)O)cc1 |  | 2.01%
18 | CC#C[C@]1(O)CC[C@H]2[C@@H]3CCC4=CC(=O)CCC4=C3[C@@H](c3ccc(N(C)C)cc3)C[C@@]21C | 0.118 µM (active) | 
19 | OCCN1CCN(CCCN2c3ccccc3Sc3ccc(C(F)(F)F)cc32)CC1 | 2.09 µM (active) | 
20 | CC1(C)O[C@H]2CC(=O)OC[C@]23[C@H]2CC[C@@]4(C)[C@H](c5ccoc5)OC(=O)[C@H]5O[C@]54[C@]2(C)C(=O)C[C@@H]13 | inactive | 
21 | Clc1ccc2c(c1)C(N1CCNCC1)=Nc1ccccc1O2 |  | -14.5%
22 | CN(C)C(=N)N=C(N)N | inactive | 
23 | Clc1ccc(C(c2ccccc2Cl)C(Cl)Cl)cc1 (stereo not given) | 16.6 µM (active) | 
24 | Cn1ccc2cc3c(cc21)CCN3C(=O)Nc1cccnc1 |  | -15.9% [at 16.1 µM]
25 | CC[N+](CC)(CC)CCOc1cccc(OCC[N+](CC)(CC)CC)c1OCC[N+](CC)(CC)CC | inactive | 
26 | CN(CCOc1ccc(NS(C)(=O)=O)cc1)CCc1ccc(NS(C)(=O)=O)cc1 |  | 14.8%
27 | CN(C)CCCN1c2ccccc2CCc2ccc(Cl)cc21 | 332 nM (active) and 23.7 µM (active) | 

test: qHTS of pediatric cancer cell lines to identify multiple opportunities for drug repurposing: Primary screen for BT-37 cells (AID 1347094); conditions: BT-37 viability, CellTiter-Glo luminescence, 48 h; series mostly up to 57.3 µM; activity change, negative = cytotoxic: at the top concentration;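 for activity change, negative = cytotoxic: plate controls were DMSO for no effect and bortezomib for full effect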
How it was run: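 Plated cells (500-1,000 per well, growth media) were allowed to settle for 5 hours, treated with compound dilutions for 48 hours, then lysed with CellTiter-Glo for 15 min at room temperature before luminescence reading.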

Row | SMILES | Potency | activity change, negative = cytotoxic [%]
28 | C[C@@H]1CC(=O)NN=C1c1ccc(NN=C(C#N)C#N)cc1 | inactive | 
29 | CS(=O)(=O)Nc1ccc([N+](=O)[O-])cc1Oc1ccccc1 |  | -4.62
30 | CS(=O)(=O)CCNCc1ccc(-c2ccc3ncnc(Nc4ccc(OCc5cccc(F)c5)c(Cl)c4)c3c2)o1 | 24.3 µM (active) and 27.6 µM (active) | 
31 | CC(C(=O)O)c1cccc(C(=O)c2ccccc2)c1 (stereo not given) | inactive | 
32 | Cn1c(=O)c2c(ncn2C)n(C)c1=O | inactive | 
33 | Nc1nnc(-c2cccc(Cl)c2Cl)c(N)n1 | inactive | 
34 | CC(=O)OCC(CCn1cnc2cnc(N)nc21)COC(C)=O | inactive | 
35 | CN(Cc1cnc2nc(N)nc(N)c2n1)c1ccc(C(=O)N[C@@H](CCC(=O)O)C(=O)O)cc1 | 9.8 nM (active) and 48.5 nM (active) | 
36 | CN1CCN(CCCN2c3ccccc3Sc3ccc(Cl)cc32)CC1 | 9.68 µM (active) | 
37 | CC[C@@]1(O)C(=O)OCc2c1cc1n(c2=O)Cc2cc3c(CN(C)C)c(O)ccc3nc2-1 | 19.5 nM (active) and 86.3 nM (active) | 
38 | COc1ccc(CCN(C)CCCC(C#N)(c2ccc(OC)c(OC)c2)C(C)C)cc1OC (stereo not given) | inactive | 
39 | CC1(CN2CCC(n3c(=O)[nH]c4ccccc43)CC2)OCc2ccccc2-n2cccc21 (stereo not given) |  | -2.64
40 | Cc1cnc(C(=O)NCCc2ccc(S(=O)(=O)NC(=O)NC3CCCCC3)cc2)cn1 |  | 6.26
41 | Cc1cn([C@H]2C[C@H](N=[N+]=[N-])[C@@H](CO)O2)c(=O)[nH]c1=O |  | -13.1
42 | CC1COc2c(N3CCN(C)CC3)c(F)cc3c(=O)c(C(=O)O)cn1c23 (stereo not given) | inactive | 
43 | CCOC(=O)Nc1ccc(NCc2ccc(F)cc2)nc1N | inactive | 
44 | CN1CCC(=C2c3ccccc3CC(=O)c3sccc32)CC1 | inactive | 
45 | CC(C)(C)C(=O)Oc1ccc(S(=O)(=O)Nc2ccccc2C(=O)NCC(=O)O)cc1 | inactive | 
46 | CC#C[C@]1(O)CC[C@H]2[C@@H]3CCC4=CC(=O)CCC4=C3[C@@H](c3ccc(N(C)C)cc3)C[C@@]21C | 0.243 µM (active) | 
47 | OCCN1CCN(CCCN2c3ccccc3Sc3ccc(C(F)(F)F)cc32)CC1 | 13.7 µM (active) | 
48 | CC1(C)O[C@H]2CC(=O)OC[C@]23[C@H]2CC[C@@]4(C)[C@H](c5ccoc5)OC(=O)[C@H]5O[C@]54[C@]2(C)C(=O)C[C@@H]13 | inactive | 
49 | Clc1ccc2c(c1)C(N1CCNCC1)=Nc1ccccc1O2 | inactive | 
50 | CN(C)C(=N)N=C(N)N | inactive | 
51 | Cn1ccc2cc3c(cc21)CCN3C(=O)Nc1cccnc1 | inactive | 
52 | CC[N+](CC)(CC)CCOc1cccc(OCC[N+](CC)(CC)CC)c1OCC[N+](CC)(CC)CC | inactive | 
53 | CN(CCOc1ccc(NS(C)(=O)=O)cc1)CCc1ccc(NS(C)(=O)=O)cc1 | inactive | 
54 | Clc1ccc2nsnc2c1NC1=NCCN1 | inactive | 
55 | CN(C)CCCN1c2ccccc2CCc2ccc(Cl)cc21 | 12.2 µM (active) and 24.6 µM (active) | 
